About 210 (0.22%) of roughly 97,000 compounds were called active. Cut-off read from the data, not from the text of the source: active = inhibition above about 45%; inactive = the rest. Many of the other results were omitted from the sample, so actives are more common in it than they were.
Each molecule was assayed against Sphingosine 1-phosphate receptor 2 (Homo sapiens) (UniProt O95136) (assay: human S1P2 receptor antagonists, primary screen, cell-based (AID 736;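 note: CRE beta-lactamase reporter cells expressing human S1P2 stimulated with S1P; 0% = agonist at EC80 alone and 100% = agonist plus reference antagonist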)). Conditions: cell-based S1P2 antagonist assay, at 5 µM, active compounds read high.
Sphingosine 1-phosphate receptor 2 (Homo sapiens), sequence (O95136 whole entry, looked up): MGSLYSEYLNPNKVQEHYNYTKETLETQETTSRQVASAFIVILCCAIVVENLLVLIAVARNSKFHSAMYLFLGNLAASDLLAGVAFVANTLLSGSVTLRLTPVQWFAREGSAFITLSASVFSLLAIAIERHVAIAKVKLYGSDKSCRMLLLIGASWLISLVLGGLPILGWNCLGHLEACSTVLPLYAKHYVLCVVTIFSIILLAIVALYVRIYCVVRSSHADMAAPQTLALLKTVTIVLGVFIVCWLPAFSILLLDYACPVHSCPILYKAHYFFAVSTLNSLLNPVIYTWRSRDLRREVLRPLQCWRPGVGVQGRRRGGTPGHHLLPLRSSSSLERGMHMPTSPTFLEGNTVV

inhibition, inactive:
CCOC(=O)C(C)n1cnc2sc(C)c(C)c2c1=O (stereo not given) -21.8%, CS(=O)(=O)N1CCN(c2ccc(C(=O)NC3C4CC5CC(C4)CC3C5)cc2[N+](=O)[O-])CC1 (stereo not given) -2.62%, CC(=O)NS(=O)(=O)c1ccc(NC(=S)NC(=O)C(C)(C)C)cc1 1.69%, O=C(Nc1ccc2ccccc2c1)Nc1ccc2snnc2c1 -5.16%, Cc1ccc(N2CCN(/N=C/c3cccs3)CC2)cc1 22.6%, Clc1ccccc1SCc1nc2ccccc2[nH]1 11.2%, CCC(C)NC(=O)c1ccccc1NC(=O)c1ccccc1N(C)S(C)(=O)=O (stereo not given) -10.9%, CCCCc1nnc(NC(=O)CS(=O)(=O)Cc2ccccc2)s1 11.7%, CCn1c(CNC(=O)c2ccccc2)nnc1SCC(=O)N1CCN(c2ccccc2)CC1 2.56%, O=C1c2ccccc2NC(c2ccc(-c3cccc(Cl)c3)o2)N1O (stereo not given) 9.34%, CCOc1ccc(-n2c(N)c(C(=O)NCC3CCCO3)sc2=S)cc1 (stereo not given) 1.44%, CC(C)N(c1ccccc1)c1ncnc(NCCC(=O)O)c1[N+](=O)[O-] 15.5%, CC(=O)NNc1cc(=O)c2c(=O)n(C)c(=O)n(C)c2[nH]1 22.2%, O=C(/C=C/c1cc2c(cc1Br)OCO2)NCc1ccc(Cl)cc1 12.8%, O=C(Nc1nccs1)c1cc(S(=O)(=O)N2CCOCC2)c(Cl)cc1Cl 0.95%, Cc1cc(C)cc(OCC(=O)NNC(=O)c2cc3ccccc3oc2=O)c1 -16.6%, Cc1ccc(C(=O)/C=C/c2c(C)nn(-c3ccccc3)c2Cl)cc1 -1.65%, O=C(CSc1nnnn1-c1ccccc1)NCc1ccco1 -4.03%, CCN(CC)CCn1c2ccc(Cl)cc2c2nc(C)sc21 -30.3%, CCc1ccc(C2C(C#N)=C(N)Oc3n[nH]c(CC(=O)OC)c32)cc1 (stereo not given) -30.6%, CCOC(=O)C1C(=O)NCC1c1ccccc1 (stereo not given) -4.06%, CC1CCN(C(=O)CN(c2ccc(Oc3ccccc3)cc2)S(C)(=O)=O)CC1 -1.57%, CC1CCN(CC(=O)c2c[nH]c3ccccc23)CC1 12.6%, COC(=O)c1cccc(-n2[nH]nnc2=S)c1 15.5%, Cc1cccc(NC(=O)Cn2cc(C(=O)c3ccco3)c3ccccc32)c1 16.7%, COC(=O)C(NC(=O)c1ccc(OC)cc1)(Nc1ncc(S(=O)(=O)c2ccc([N+](=O)[O-])cc2)s1)C(F)(F)F (stereo not given) 19.9%, Cc1cc2cc3c(N)[nH]nc3nc2cc1C 6.72%, CCN1CCCC1CNc1ncnc2c1[nH]c1ccc(F)cc12 (stereo not given) -0.72%, Cc1[nH]n(-c2ccc(Cl)cc2)c(=O)c1/C=N/n1c(C)nc2ccccc2c1=O 2.28%, CCc1nnc(NC(=O)CSc2nc3ccccc3c(=O)n2CCCOC)s1 2.95%, O=C(NCN1CCN(CCO)CC1)c1cnccn1 4.69%, CCCCNC(=O)C1CCCNC1=O (stereo not given) 0.22%, COc1ccc(C(=O)Nc2nc(-c3ccc(S(=O)(=O)N4CCOCC4)cc3)cs2)cc1 19.7%, COCCn1c(C)cc(C2=NNC(=Nc3ccc(F)cc3)SC2)c1C 8.96%, O=C1C(Cl)=C(N2CCOCC2)C(=O)N1c1ccccc1 11.4%, CC(=O)c1ccc2c(c1)c1ccccc1n2CC(C)C -13.4%, CNC(=O)/C(=C\C=C\c1ccccc1)NC(=O)c1ccc([N+](=O)[O-])cc1 10.7%, Cc1cccc(C)c1OC(=O)CSc1nnc(-c2ccccc2)o1 -20%, COc1ccc(Nc2ncc(C(=O)N3CCN(c4ccccc4OC)CC3)c3ccccc23)cc1 -4.51%, N=c1c2c(-c3ccccc3)c(-c3ccccc3)oc2ncn1Cc1ccco1 2.42%, CC(C)CC[n+]1ccn(C2=C([O-])c3ccccc3C(=O)/C2=N\S(=O)(=O)c2ccccc2)c1 18.2%, O=C(NCCCCCCNC(=O)NCc1ccco1)NCc1ccco1 -14.7%, Cn1c(NN)nc2sc3c(c2c1=O)CCC3 -7.52%, O=C(Nc1cccc2ccccc12)c1onc2c1CCCC2 -13%, Cc1cc(N2CCN(Cc3ccc4c(c3)OCO4)CC2)n2ncnc2n1 13.4%, Cc1ccc(-c2cc(C(=O)NCC3CCCO3)c3ccccc3n2)o1 (stereo not given) 6.28%, COC(=O)CSc1nc(C)c2ccc(OC)cc2n1 7.81%, O=C(CSc1ncn[nH]1)Nc1ccnc2ccccc12 2.49%, COc1ccc(OC)c(NC(=O)c2cnn(-c3ccccc3Cl)c2NC(=O)c2ccco2)c1 -6.97%, FC(F)(F)c1nnc2ccc(N3CCN(c4ccccc4)CC3)nn12 0.81%, COc1ccc(C(F)(F)F)cc1N/C=C\c1nnnn1-c1ccc(C)cc1 -17.3%, Cn1nc(C(F)(F)F)c2cc(NC(=O)OCC(C)(C)C)sc21 -6.24%, O=C(CSCc1c(Cl)cccc1Cl)NN1C(=O)c2ccccc2C1=O 7.21%, CCOC(=O)C1(S(=O)(=O)c2ccccc2)CCN(Cc2ccccc2)CC1 17%, O=[N+]([O-])c1ccccc1/C=N/n1c(COc2ccccc2)n[nH]c1=S 18.3%, Cc1ccc(/C=N/NC(=O)C2=NNC(c3ccccc3)(c3ccccc3)C2)c(O)c1 -25.5%, COc1ccccc1NC(=O)/C=C/C(N)=O -12.8%, COc1cccc(NC(=O)Cc2ccc(C)cc2)c1 -17%, C=CCNC(=O)c1csc(-c2ccccc2)n1 5.01%, Cc1ccccc1-n1nc(C)c2cc(C(=O)NC3CC3)sc21 2.59%, CC1(C)NC(=O)N(CCCCSc2ccc(Cl)cc2)C1=O 11.3%, CCn1c(SCc2ccc(C)cc2)nnc1-c1nn(-c2ccccc2)ccc1=O 7.22%, Cc1cc(C)c([N+](=O)[O-])cc1-c1ccc(/C=N/NC(=O)c2nonc2N)o1 -20.8%, COc1ccc(C(=O)Oc2cc(/C=N/NS(=O)(=O)c3ccc(C)cc3)ccc2OC)cc1 1.84%, COc1ccc(C2C(C(C)=O)=C(O)C(=O)N2Cc2cccnc2)cc1 (stereo not given) 5.26%, CCCCCCC(=O)Nc1nc(C)c(-c2csc(Nc3cc(Cl)ccc3OC)n2)s1 8.39%, Cc1csc(OCC(=O)Nc2ccc(C)c(C)c2)n1 6.53%, Cc1ccc(S/C(=N\S(=O)(=O)c2ccc(Cl)cc2)c2ccccc2)cc1 -10.2%, Cc1ccc(-c2cnc(NC(=O)CCC(=O)N(C)Cc3ccccc3)n2C)cc1 15.9%, CC1(C)C2CCC13CS(=O)(=O)NC3C2 (stereo not given) 2.66%, CC(C)(C)c1ccc(C(=O)NNC(=O)Cc2ccccc2)cc1 -7.08%, COc1ccc(Br)cc1CN1CCN(C(=O)c2cccc(OC)c2OC)CC1 -12.2%, COc1ccc(N2CCN(Cc3ccc(Br)s3)CC2)cc1 -19.3%, O=C(CCNS(=O)(=O)c1ccccc1C(F)(F)F)NCc1ccc2c(c1)OCO2 -42.1%, Cc1nnc(SCc2nc3ccccc3nc2C)s1 -20.9%, Cc1nn(C)cc1/C=N/NC(=O)c1sc2ccccc2c1Cl -19.2%, Clc1ccc(CSc2nnc(/C=C/c3ccccc3)o2)c(Cl)c1 -0.17%, Fc1ccc(-n2c(Cc3ccccc3)nnc2SCc2nc(-c3ccc(Cl)cc3)no2)cc1 -18.9%, CC(C)(C)n1nnnc1C(c1ccc(F)cc1)N1CCN(Cc2ccc3c(c2)OCO3)CC1 (stereo not given) 9.67%, CCOC(=O)c1cc(C#N)c(N2CCCCC2)nc1-c1ccccc1 1.48%, C=C(C)C(=O)Nc1cccc(C(C)=O)c1 -17.2%, O=C(CCS(=O)(=O)c1cccc2nsnc12)N1CCN(c2ccccc2F)CC1 11.1%, O=C(CCCN1C(=O)c2cccc3cccc(c23)C1=O)N1CCN(Cc2ccc3c(c2)OCO3)CC1 13.4%, CS(=O)(=O)Nc1cccc(C2=NN(S(=O)(=O)c3ccccc3)C(c3cccs3)C2)c1 (stereo not given) 21.1%, Cc1nc2ccccc2cc1O -18.9%, CCN(CC)C(=O)CSc1nnc(CNc2ccc(F)cc2)n1Cc1ccco1 -21.8%, CCOc1ccc(C(O)Cc2nc3ccccc3n2C)cc1 (stereo not given) -0.2%, O=C(NCCN1CCN(Cc2ccccc2)CC1)c1cc2c(=O)[nH]c3ccccc3c2s1 -27.2%, CCCCOC(=O)Cn1c(=O)n(CC(=O)OCCCC)c2cc(C)ccc21 -1.39%, Cc1nn(-c2ccccc2)c(Cl)c1C(=O)Nc1ccccc1 -0.13%, O=C1c2ccccc2C(=O)N1CCC(c1ccccc1)c1ccco1 (stereo not given) 11.1%, O=C(O)C1CCN(C(=O)OCc2ccccc2)CC1 9.58%, CCN1CCN(CCCCOc2ccccc2F)CC1 -15.3%, COc1cccc(N2CCN(C3CC(=O)N(c4ccc(Cl)cc4)C3=O)CC2)c1 (stereo not given) -1.94%, CCOc1cccc(C(=O)Nc2nnc(-c3cccs3)s2)c1 -13.1%, Cc1ccc(N(Cc2ccc(C(=O)Nc3ccccc3C(=O)NCc3ccco3)cc2)S(C)(=O)=O)cc1C 29.7%

inhibition, active:
CC(C)OCCCNc1ncnc2c1[nH]c1ccc(F)cc12 65.9%, Cc1nc2ccccc2cc1OCc1ccc(F)cc1 56.8%, Fc1ccc2[nH]c3c(N4CCN(Cc5ccc6c(c5)OCO6)CC4)ncnc3c2c1 80.7%, O=C(/C=C/Sc1ncn[nH]1)c1ccc(Cl)cc1 59.7%
